# Giardia FBPA inh – blocks Giardia fructose-bisphosphate aldolase activity. A8B2U2. purified Giardia FBPA. Potency, µM (series often up to 59.6 µM), hits mostly inhibitors. 0.71% of 290,000 active. AID 2451; also: nearly all actives have a fitted effect of over 55% in size
# Target sequence (A8B2U2 whole entry, looked up): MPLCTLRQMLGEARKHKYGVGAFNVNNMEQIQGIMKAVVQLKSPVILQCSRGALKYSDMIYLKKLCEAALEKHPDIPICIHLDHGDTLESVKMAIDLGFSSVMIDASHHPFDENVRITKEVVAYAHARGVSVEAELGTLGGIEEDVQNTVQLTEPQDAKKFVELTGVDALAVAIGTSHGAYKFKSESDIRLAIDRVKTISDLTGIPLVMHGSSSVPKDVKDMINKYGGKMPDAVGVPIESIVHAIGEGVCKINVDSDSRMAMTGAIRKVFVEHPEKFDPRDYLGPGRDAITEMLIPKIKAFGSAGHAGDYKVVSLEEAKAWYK
#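 40 nM FBPA preincubated 10 min at RT with compound (up to 57.5 uM final), then substrate plus GAPDH/TPI/NAD/arsenate coupling and diaphorase/resazurin added. Fluorescence read after 20 min at RT, 525/598 nm.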
# Pf growth 48h – inhibits P. falciparum growth in the first generation, 48 h. 5.9% of 310,000 active. P. falciparum luciferase growth in erythrocytes, 48 h. AID 504832. Potency, µM (top dose mostly 28.7 µM), most hits filed as inhibitors
#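 Firefly luciferase activity from engineered P. falciparum reports growth; inhibitors lower the luminescent signal. Cultures contained 2% hematocrit erythrocytes at 0.1% final parasitemia.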
# Pf growth 96h – P. falciparum growth inhibition at 96 hours; P. falciparum luciferase reporter growth, 96 h; 6.9% of 320,000 active; Potency, µM (doses to about 28.7 µM), most hits filed as inhibitors
#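 Readout is luminescence from an integrated firefly luciferase in P. falciparum. Red cells, 2% hematocrit and 0.05% parasitemia final, were cultured with compound through two parasite generations (96 hours) at 37 C, 5% CO2.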
# HCMV antiviral – human cytomegalovirus inhibition; HFF cells, HCMV-luciferase reporter, 72 h; stronger effect = lower value; activity change, negative = inhibition, % at 57.5 µM; 4.5% of 410,000 active; AID 1259415; in the data active = activity change below about -60%; inconclusive = no clear call, values can overlap the other calls; inactive = above about -39%
#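 HFF cells seeded 16 h at 37C, treated with compounds, infected with luciferase-reporter HCMV at MOI 1 PFU/cell; luciferase read at 72 h post infection, normalized to buffer-only and Salinomycin controls.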
# Sm TGR inh – inhibitors of Schistosoma mansoni thioredoxin glutathione reductase | Potency, µM (series often up to 114 µM), most hits filed as inhibitors | AID 485364 | 3% of 360,000 active | purified TGR, DTNB reduction, TNB absorbance 405 nm | Q962Y6; also: nearly all actives have a fitted effect of over 60% in size
#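 First, TGR (20 nM dispensed) and NADPH were mixed with compound. Second, a 15 min room-temperature incubation followed. Third, further NADPH and then DTNB were added to start the reaction. Finally, TNB absorbance was monitored kinetically.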
# A number is an active result; – = inactive; ? = inconclusive; · = no result shown; + = active, no number; [ ] = remark or other dose. Most compounds without a hit are left out; they make up all but 14% or so of the library. Unless noted, calls follow the shape of the dose curve; as a rule, active = well fitted curve in the direction sought with a large enough effect; inconclusive = small, poorly fitted or top-dose-only effect, or another doubt; inactive = no such curve, though single readings can be large; an effect the other way counts as inactive or inconclusive.
SMILES,Giardia FBPA inh,Pf growth 48h,Pf growth 96h,HCMV antiviral,Sm TGR inh
COc1cccc(Oc2nc(-c3ccccc3O)nc3ccccc23)c1,–,–,–,–,–
Cc1ccc(C2=NCCn3c2c2ccc(C(F)(F)F)cc2[n+]3[O-])cc1,·,10µM,?,–,–
CC(Oc1cccc(Cl)c1)C(=O)Nc1ccccc1N1CCCCC1 (centres undefined),·,5.86µM,11.7µM,–,–
Cc1c2cnn(-c3ccccc3)c(=O)c2c(C)n1CC(=O)Nc1ccccc1Br,·,·,·,–,–
COc1ccc(NC(=O)CN(C)C(=O)c2cccc(S(=O)(=O)N3CCN(c4ccc(F)cc4)CC3)c2)cc1,·,·,·,-73,·
Clc1ccc(-c2nc3c4ccccc4ccn3c2CC2CCCCC2)cc1,·,·,·,–,·
CC(C)(C)S(=O)N1CCC[C@@H]1c1noc2cc3ccccc3cc12 (some centres undefined),·,·,·,–,·
O=C(O[C@H]1CC[C@@]23CCCN2C(=O)CCC[C@H]3[C@H]1Cc1ccccc1)N1CCCC1,·,·,·,–,·
Cc1ccc(C)c(S(=O)(=O)NCc2ccncc2)c1,–,?,?,–,–
CCC/C=N/Nc1nc2ccccc2s1,–,–,2.62µM,–,·
Cc1ccc(S(=O)(=O)NCl)cc1,·,–,–,·,·
COc1ccc(C2C(C(C)=O)=C(C)N=c3s/c(=C\c4cc(C)n(C)c4C)c(=O)n32)c(OC)c1 (centres undefined),–,9.28µM,8.28µM,–,–
O=C(OCC(=O)c1ccc(Cl)cc1Cl)c1ccc2c(c1)C(=O)N(c1cccc3ncccc13)C2=O,–,–,–,–,–
CCOC(=O)C1=C[C@@H](C(C)(C)C)N(S(=O)(=O)c2ccccc2C)[C@H]1c1ccc(Cl)cc1,·,·,·,-77,·
CC1CC(N(C(=O)c2ccccc2Cl)c2ccccc2)c2ccccc2N1 (centres undefined),–,?,11.7µM,–,–
N#CCNC1CC(=O)N(c2ccccc2)C1=O (centres undefined),–,–,–,–,–
COc1ccc(OCCn2c(C)c(/C=N/n3cnnc3)c3ccccc32)cc1,–,?,11.7µM,·,–
Cc1nn(-c2ccccc2)c(Cl)c1/C=N/NC(=O)CNC(=O)c1ccccc1Cl,–,–,1.85µM,?,–
COc1cccc(NC(=O)N[C@H]2CC[C@@]34CCCN3C(=O)CCC[C@H]4C2Cc2ccccc2)c1 (some centres undefined),·,·,·,–,·
COc1ccc(COC(=O)c2ccc(Br)c(S(=O)(=O)N3CCOCC3)c2)cc1F,·,3.3µM,?,–,–
CN1CCN(S(=O)(=O)c2cccc(C(=O)NCCC3=CCCCC3)c2)CC1,·,–,–,–,–
COc1ccccc1NC(=O)Cn1c(CN2CCCCC2)nc2ccccc2c1=O,–,–,–,–,–
Clc1ccc(-c2csc3ncnc(Cl)c23)cc1,–,?,?,–,–
Cc1ccc(S(=O)(=O)NCCCCCC(=O)Nc2nccs2)cc1,?,13µM,–,–,–
O=C(Nc1nc2ccccc2n1CCN1CCOCC1)c1ccccc1,–,–,–,–,–
SMILES,Giardia FBPA inh,Pf growth 48h,Pf growth 96h,HCMV antiviral,Sm TGR inh
CCn1c(O)c(/C=C2\C=Nc3ccccc32)sc1=O,–,–,7.38µM,–,–
Oc1ccc(N2CCN(C(=S)NCCc3ccccc3)CC2)cc1,–,?,–,-70,–
O=C(NC1CCCCC1)NC1CC2CCCC(C1)N2C1CCCC1 (centres undefined),–,–,13µM,–,–
Cc1nc2nc(C)c(C)nc2nc1C,·,·,·,–,·
CN(C(=O)COc1cc(=O)n(C)c2ccccc12)c1ccc(Br)cc1,–,?,10.4µM,–,–
O=C(CN1CCN(C(=O)C2CCN(C(=O)/C=C/c3ccccc3)CC2)CC1)Nc1ccccc1Cl,·,–,?,–,–
CCc1nc(Nc2ccc(N3CCN(C(C)=O)CC3)cc2)c2oc3ccccc3c2n1,–,10.4µM,–,–,–

# Source: PubChem
